These results are taken from PubChem BioAssay.

SMILES strings stand for the structures. Results filed as inconclusive are left out. Active and inactive are the calls of the source.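 How the source made its calls, unless noted: active means viability at or below 10% of carrier control in both of two separate runs; inconclusive means viability at or below 10% in only one of the two runs; inactive means the rest.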

Assay [1] can be described thus: reducers of endogenous Her2 protein level, primary screen, SKBR3 breast tumor cells, AlphaScreen, ATP viability (AID 461;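 active means Her2 level under about 52% in both replicate screens, with viability over 70% of control, limit read from the data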;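 on Her2 level: lower value means less Her2 protein in the cells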;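 on viability: percent of carrier control wells set as 100% viability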). The conditions noted are these: 18-24 h, measured here: SKBR3 viability, ATP luminescence, at 10 µM. (In general: In Alpha technology, singlet oxygen from a donor bead excites a nearby acceptor bead.)
The target in assay [2] is Receptor tyrosine-protein kinase erbB-2 (Homo sapiens) (UniProt P04626). The description is as above. The conditions noted are these: 18-24 h, at 10 µM, stronger effect = lower value.
A short description of assay [3]: SK-BR-3 cell growth inhibitors, pilot screen, 24 h, human (AID 572).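 Further: compound exposure lasted between 18 and 24 h rather than exactly 24 h; 100% = carrier-treated control wells.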 The conditions noted are these: SK-BR-3 viability, CellTiter-Glo luminescence, at 10 µM, stronger effect = lower value.
Assay [4] in a line: HUVEC growth inhibition – cell-based, human, primary screen (AID 575;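 active means viability at or below 30% in both replicate assays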;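 further: 100% = median of untreated cell wells with 0.1% DMSO on each plate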). The conditions noted are these: HUVEC proliferation, CellTiter-Glo luminescence, 72 h; at 10 µM; stronger effect = lower value. For orientation: ATP-based viability assays read luminescence as a measure of living cells.
Assay [5] can be described thus: growth inhibitors of H69AR lung tumor, primary screen, human, duplicate replicates (AID 580;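 active means viability at or under a set limit in both replicates, limit being median viability minus 3 SD, cut at about 48% in these data, passing the limit was not always enough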;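 further: 100% = mean luminescence of untreated wells and 0% = no signal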). The conditions noted are these: H69AR lung tumor cells viability, ATP luminescence, 72 h; at 10 µM; stronger effect = lower value.
Assay [6] can be described thus: reversal of MRP1-mediated doxorubicin resistance, pilot screen, H69AR cells, doxorubicin co-treatment (AID 601;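 active means viability loss from added drug above about 55%, and viability with drug at most 40%, in both replicates, limit read from the data, passing the limit was not always enough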). The following applies: CellTiter-Glo, 72 h, at 10 µM; for differential viability (reversal): stronger effect = higher value.
Assay [7] can be described thus: 384-well plate pilot, post-Golgi transport modulator project, inhibition of yeast transport mutant growth (AID 636; in the data active means inhibition above about 31%). The following applies: absorbance 615 nm, about 18 h, stronger effect = higher value.
Assay [8] is described as follows: growth suppression of yeast trafficking mutant, preliminary HTS, modulators of trafficking downstream of Golgi apparatus project, 1536-format plate, OD 615 nm (AID 637; in the data active means inhibition above about 30%). The conditions noted are these: yeast transport mutant growth, absorbance 615 nm, 18 h; stronger effect = higher value.
Assay [9] in a line: OD615 S. cerevisiae growth inhibition, permissive medium, pilot counter-assay, permissive growth control for S. cerevisiae lifespan shortening project (AID 705;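 active means growth inhibition above 25% in both replicates, a cutoff set 3 SD above the mean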). The conditions noted are these: OD615, 24 h, at 10 µM, stronger effect = higher value.
The nature of assay [10]: Restrictive medium S. cerevisiae growth inhibition, OD615, pilot screen of yeast lifespan reduction project, restrictive growth control (AID 706;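 active means growth inhibition above a set limit, 3 SD over mean compound inhibition, in both replicates, cut at about 43% in these data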;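 further: modified DeaD lifespan yeast strain shifted to restrictive glucose medium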). The conditions noted are these: OD615, 48 h, at 10 µM, stronger effect = higher value.
A short description of assay [11]: viability gain of MRP-1-high H69AR cells under doxorubicin, pilot screen, MRP-1 activator project, CellTiter-Glo, duplicate (AID 807;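 active means viability increase at or above a cutoff of the median across tested compounds plus 3 SD, cut at about 8.5% in these data, passing the limit was not always enough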;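 further: compound pretreatment 18-22 h then 72 h combined with doxorubicin; 0% = doxorubicin alone and 100% = vehicle without doxorubicin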). The following applies: H69AR viability with doxorubicin, CellTiter-Glo luminescence; at 10 µM; stronger effect = higher value.
Assay [12] can be described thus: growth suppression of beta-catenin knockout HCT116, pilot screen, human colon tumor cells (AID 823;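 active means cell viability at or below a set limit in both duplicate runs, the limit being the all-compound median minus 4 SD, cut at about 23% in these data, passing the limit was not always enough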;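 further: 0% = wells killed by 20 µM Hyamine and 100% = untreated DMSO cell wells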). The conditions noted are these: CellTiter-Glo, 60 h, at 10 µM, stronger effect = lower value.
Assay [13] in a line: growth suppression of PTEN-deleted HCT116, pilot screen, cell-based, HCT116 clonal line, CellTiter-Glo (AID 824;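 active means viability at or below 27.92% in each of two runs, the all-compound median minus 4 SD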;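 further: 0% = 20 µM Hyamine control and 100% = vehicle cell control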). The following applies: 60 h, at 10 µM, stronger effect = lower value.
Assay [14] in a line: inhibitors of the yeast RAM network, pilot screen, dse1pr::URA3 reporter, 5-FOA selection (AID 869;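 active means inhibition over a set limit, the all-compound mean plus 3 SD, in both replicate runs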;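 further: 0% = DMSO wells with no growth and 100% = 10 µM 1-NA-PP1 with full growth; RAM network block rescues cells from 5-FOA so hits raise OD615 growth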). The following applies: S. cerevisiae dse1pr::URA3 5-FOA growth, OD615, 2 d; at 10 µM; stronger effect = higher value; strain carries analog-sensitive mutant Cbk1 kinase.
The nature of assay [15]: RAM signaling pathway blockade in yeast – S. cerevisiae, Pdr1DBD-CYC8 efflux-inhibited sensitized strain, primary screen (AID 1298;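 active means RAM network inhibition above 8.4% in each of two replicates, 3 SD over the compound average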;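 further: 0% = DMSO untreated cells without growth and 100% = 10 µM 1-NA-PP1 full growth; higher means more yeast growth rescued from 5-FOA killing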). The conditions noted are these: S. cerevisiae cbk1-as DSE1-URA3 strain, 5-FOA growth OD615, 2 d; at 50 µM; stronger effect = higher value.
Setting [16] is: H69AR cells + 2 uM doxorubicin, measured here: viability with 2 uM doxorubicin, stronger effect = lower value.
The mark [17] stands for this setting: H69AR cells, compound alone cytotoxicity.

Receptor tyrosine-protein kinase erbB-2 (Homo sapiens), sequence (P04626 whole entry, looked up): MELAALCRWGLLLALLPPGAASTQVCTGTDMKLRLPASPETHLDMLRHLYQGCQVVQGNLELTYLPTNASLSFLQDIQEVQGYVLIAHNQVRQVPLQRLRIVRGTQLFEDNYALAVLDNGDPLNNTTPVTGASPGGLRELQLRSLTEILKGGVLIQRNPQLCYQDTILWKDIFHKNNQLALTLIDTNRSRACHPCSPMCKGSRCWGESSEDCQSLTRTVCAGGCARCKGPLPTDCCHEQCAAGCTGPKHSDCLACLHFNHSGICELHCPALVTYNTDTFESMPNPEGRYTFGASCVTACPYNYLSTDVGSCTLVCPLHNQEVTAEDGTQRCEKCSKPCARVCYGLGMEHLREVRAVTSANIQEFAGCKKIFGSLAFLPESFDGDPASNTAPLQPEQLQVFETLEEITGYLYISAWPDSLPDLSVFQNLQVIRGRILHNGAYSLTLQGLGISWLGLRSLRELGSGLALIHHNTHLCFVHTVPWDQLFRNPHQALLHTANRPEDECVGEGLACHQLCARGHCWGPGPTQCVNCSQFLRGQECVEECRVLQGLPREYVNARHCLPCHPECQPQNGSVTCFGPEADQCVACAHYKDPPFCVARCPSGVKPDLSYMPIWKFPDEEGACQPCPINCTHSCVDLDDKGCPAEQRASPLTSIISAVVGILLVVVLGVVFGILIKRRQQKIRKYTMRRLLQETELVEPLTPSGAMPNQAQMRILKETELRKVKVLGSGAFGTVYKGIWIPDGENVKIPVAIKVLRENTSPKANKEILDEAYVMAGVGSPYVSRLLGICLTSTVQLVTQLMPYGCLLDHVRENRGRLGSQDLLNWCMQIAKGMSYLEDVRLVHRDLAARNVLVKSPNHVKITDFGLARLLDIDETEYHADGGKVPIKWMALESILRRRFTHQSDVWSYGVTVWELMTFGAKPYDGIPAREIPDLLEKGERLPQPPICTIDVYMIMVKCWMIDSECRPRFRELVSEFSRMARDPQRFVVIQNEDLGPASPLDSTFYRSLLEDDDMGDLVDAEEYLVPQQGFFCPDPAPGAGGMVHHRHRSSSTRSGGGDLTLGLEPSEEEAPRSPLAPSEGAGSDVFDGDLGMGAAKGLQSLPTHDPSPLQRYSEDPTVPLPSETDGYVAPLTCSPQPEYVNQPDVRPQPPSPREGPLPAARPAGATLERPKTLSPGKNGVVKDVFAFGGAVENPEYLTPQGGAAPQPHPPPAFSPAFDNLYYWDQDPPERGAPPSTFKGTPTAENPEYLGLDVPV

For `COC(=O)CN1C(=O)C(O)(CC(=O)c2ccc(C)cc2)c2cc(Br)ccc21` (stereo not drawn), the viability (commonly a read-out of living cells in per cent, often relative to untreated cells) in assay [1] is 102%; in assay [3] it was 102% (inactive); in assay [4], 88.2% (inactive); in assay [5], 81.6% (inactive); in [6] (setting [16]), 93.3%; in assay [6] (setting [17]), 81.6%. In addition, the values for the viability in assay [12] and in assay [13] were 91% (inactive) and 92.5% (inactive), respectively. Further, the Her2 level in assay [2] is 96.5% (inactive). Moreover, the differential viability (reversal) in [6] (H69AR cells + 2 uM doxorubicin) is -11.8% (inactive). Besides, the inhibition – broadly, the change of the read-out against control, counted positive when it falls – was -0.27% (inactive) in [7], -1.5% (inactive) in assay [8] and 1.67% (inactive) in assay [14]. In addition, the growth inhibition in assay [9] was -15.5% (inactive); in [10] it was 2.94% (inactive). Also, the viability increase in assay [11] is -0.78% (inactive). Also, in [15], the RAM network inhibition is 2.87% (inactive).
`Cc1cc(C)n(-c2cc(N3CCOCC3)ncn2)n1`: the viability was 101% in assay [1]; 101% (inactive) in [3]; 93.2% (inactive) in assay [4]; 91.7% (inactive) in assay [5]; 89.1% in assay [6] (setting [16]); 91.7% in [6] (setting [17]). Moreover, the viability is 93% (inactive) in [12] and 93.1% (inactive) in assay [13]. Further, in assay [2], the Her2 level was 90.5% (inactive). Besides, the differential viability (reversal) in assay [6] (H69AR cells + 2 uM doxorubicin) is 2.58% (inactive). Also, the values for the inhibition in [7], in assay [8] and in assay [14] were -3.47% (inactive), 3.67% (inactive) and 0.035% (inactive), respectively. The results for the growth inhibition in assay [9] and in [10] were -3.3% (inactive) and 12.9% (inactive), respectively. Besides, the viability increase in assay [11] was -1.2% (inactive). Also, the RAM network inhibition in [15] was 2.04% (inactive).
For the compound `CN(CCCNC(=O)c1cn(C)c2ccc(S(=O)(=O)N(C)C)cc2c1=O)c1ccccc1`, the viability in assay [1] is 85.5%; in assay [3], 85.5% (inactive); in [4] it was 98.3% (inactive); in assay [5], 87.7% (inactive); in assay [6] (setting [16]), 70.6%; in [6] (setting [17]), 87.7%. Besides, the viability was 94.8% (inactive) in assay [12] and 85% (inactive) in [13]. For the same compound, in assay [2], the Her2 level was 90% (inactive). The differential viability (reversal) in assay [6] (H69AR cells + 2 uM doxorubicin) is 17.1% (inactive). Besides, the inhibition is 0.38% (inactive) in assay [7], -1% (inactive) in assay [8] and 0.395% (inactive) in [14]. Moreover, the figures for the growth inhibition in [9] and in assay [10] were 1.83% (inactive) and -0.125% (inactive), respectively. Also, the viability increase in assay [11] was -3.8% (inactive). Also, in [15], the RAM network inhibition is 7.85% (inactive).
In the case of `CCn1c(C(=O)N2CCC(C(=O)N3CCN(c4ccccn4)CC3)CC2)cc2sccc21`, the viability is 95% in assay [1]; 95% (inactive) in [3]; 93.4% (inactive) in assay [4]; 87.1% (inactive) in assay [5]; 54.2% in assay [6] (setting [16]); 87.1% in assay [6] (setting [17]). For the same compound, the viability was 78.3% (inactive) in assay [12] and 78.2% (inactive) in assay [13]. Besides, the Her2 level in assay [2] is 108% (inactive). For the same compound, the differential viability (reversal) in assay [6] (H69AR cells + 2 uM doxorubicin) is 32.9% (inactive). For the same compound, the figures for the inhibition in [7], in assay [8] and in [14] were -2.8% (inactive), -3.5% (inactive) and 0.93% (inactive), respectively. Besides, the values for the growth inhibition in assay [9] and in assay [10] were -11.8% (inactive) and -12.2% (inactive), respectively. For the same compound, the viability increase in assay [11] was -3.83% (inactive). Further, the RAM network inhibition in [15] is 1.16% (inactive).
For the compound `CC1CCc2nn(CC(=O)NCCN3CCOCC3)cc2C1` (stereo not drawn), the viability in [1] was 101%; in [3], 101% (inactive); in assay [4] it was 98.6% (inactive); in assay [5] it was 89.4% (inactive); in assay [6] (setting [16]), 97.7%; in [6] (setting [17]) it was 89.4%. The viability in assay [12] was 108% (inactive); in [13] it was 101% (inactive). Further, the Her2 level in assay [2] was 113% (inactive). The differential viability (reversal) in [6] (H69AR cells + 2 uM doxorubicin) is -8.26% (inactive). Besides, the inhibition was -2.44% (inactive) in [7], -2.33% (inactive) in [8] and 0.965% (inactive) in assay [14]. The growth inhibition in assay [9] was 2.41% (inactive); in assay [10], 6.26% (inactive). For the same compound, the viability increase in assay [11] is 0.93% (inactive). The RAM network inhibition in assay [15] is 4.43% (inactive).
In the case of `Cc1cc(C)nc(NC(=O)c2cnc3sccn3c2=O)n1`, the viability is 106% in assay [1]; 106% (inactive) in assay [3]; 90.5% (inactive) in assay [4]; 96.5% (inactive) in assay [5]; 105% in assay [6] (setting [16]); 96.5% in assay [6] (setting [17]). Further, the viability in assay [12] is 97.7% (inactive); in assay [13], 98.3% (inactive). In assay [2], the Her2 level was 88.5% (inactive). Besides, the differential viability (reversal) in [6] (H69AR cells + 2 uM doxorubicin) was -8.39% (inactive). Further, the inhibition is -4.67% (inactive) in assay [7], 4.5% (inactive) in assay [8] and 0.9% (inactive) in assay [14]. Moreover, the growth inhibition is -12.5% (inactive) in assay [9] and -10.7% (inactive) in assay [10]. For the same compound, in assay [11], the viability increase was -1.3% (inactive). The RAM network inhibition in assay [15] is 0.52% (inactive).
In the case of `Cc1nnc(NC(=O)c2ccco2)s1`, the viability in [1] was 98.5%; in assay [3], 98.5% (inactive); in assay [4], 98.6% (inactive); in [5], 104% (inactive); in assay [6] (setting [16]), 96.3%; in [6] (setting [17]) it was 104%. In addition, the viability in [12] is 94.9% (inactive); in [13], 97.2% (inactive). Further, in [2], the Her2 level was 92.5% (inactive). In addition, the differential viability (reversal) in assay [6] (H69AR cells + 2 uM doxorubicin) is 7.39% (inactive). Besides, the inhibition is -4.13% (inactive) in assay [7], 7.21% (inactive) in [8] and 0.67% (inactive) in assay [14]. Besides, the growth inhibition in [9] is -10.1% (inactive); in [10], -8.55% (inactive). Moreover, the viability increase in [11] is 4.22% (inactive). Moreover, the RAM network inhibition in [15] was 0.21% (inactive).
`CN1CCC(NC(=O)c2cccs2)CC1`: the viability in assay [1] was 106%; in [3], 106% (inactive); in assay [4] it was 84.7% (inactive); in assay [5] it was 91% (inactive); in assay [6] (setting [16]), 83.1%; in [6] (setting [17]), 91%. The viability in [12] is 96.7% (inactive); in assay [13], 94.9% (inactive). In addition, in [2], the Her2 level was 90% (inactive). Besides, in [6] (H69AR cells + 2 uM doxorubicin), the differential viability (reversal) is 7.9% (inactive). Moreover, the results for the inhibition in assay [7], in [8] and in [14] were -4.13% (inactive), 7.5% (inactive) and 0.86% (inactive), respectively. Besides, the growth inhibition is 9.33% (inactive) in assay [9] and 17.3% (inactive) in [10]. Further, in assay [11], the viability increase was -0.16% (inactive). The RAM network inhibition in assay [15] was 1.18% (inactive).
Consider `COc1ccccc1-c1cc2nc(C)c(CCC(=O)NCc3ccco3)c(C)n2n1`, for which the viability in [1] is 80%; in assay [3], 80% (inactive); in [4], 88% (inactive); in assay [5] it was 89.9% (inactive); in [6] (setting [16]) it was 88.3%; in assay [6] (setting [17]) it was 89.9%. Also, the figures for the viability in [12] and in assay [13] were 97.2% (inactive) and 98.1% (inactive), respectively. Further, in assay [2], the Her2 level is 88% (inactive). Also, in assay [6] (H69AR cells + 2 uM doxorubicin), the differential viability (reversal) was 1.59% (inactive). Moreover, the inhibition was -2.69% (inactive) in [7], 0.33% (inactive) in assay [8] and 1.53% (inactive) in [14]. The growth inhibition was -2.34% (inactive) in assay [9] and -6.24% (inactive) in [10]. For the same compound, in assay [11], the viability increase is -3.72% (inactive). The RAM network inhibition in assay [15] was 4.36% (inactive).
